{"source": "PubChem BioAssay AID1347076", "about": "(National Center for Advancing Translational Sciences (NCATS), 2019)", "note": "Screen size: about 400,000 compounds; about 13,000 (3.2%) were called active. Roughly 18% stayed inconclusive and do not appear here. Calls come from the whole dose curve; as a rule, active = well fitted cell-killing curve with a large enough effect; inconclusive = small, poorly fitted or top-dose-only effect, or effect the other way; inactive = flat fitted curve, though single readings scatter. This excerpt belongs to a sample that is enriched for actives. % is set by controls: 0 for no effect and ±100 for the full control effect; potency is the fitted concentration of half-maximal effect.", "data": [{"assay": "qHTS assay for MDR1-selective chemotherapeutics: Primary screen using the drug-selected MDR subline cells KB-V1; note: nearly all actives have a fitted effect of over 60% in size", "details": "KB-V1 MDR cells viability, CellTiter-Glo, 72 h; series mostly up to 46.1 µM; activity change, negative = cytotoxicity: at the top concentration", "procedure,_shortened": "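In this primary screen, KB-V1 cells overexpressing P-gp are incubated with library compounds (lowest to highest concentration) for 72 h at 37 degrees C before a luminescent ATP viability read.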", "values": [{"smiles": "CCCCOC(=O)/C(C#N)=C/c1ccc(-c2cccc(C(F)(F)F)c2)o1", "activity change, negative = cytotoxicity": "9.63% (inactive)"}, {"smiles": "Cc1cc([N+](=O)[O-])ccc1NS(=O)(=O)c1ccccc1", "activity change, negative = cytotoxicity": "-13.9% (inactive)"}, {"smiles": "Cc1ccc(C(=O)N/C(=C/c2ccc(-c3cccc([N+](=O)[O-])c3)o2)C(=O)NCCCN(C)C)cc1", "activity change, negative = cytotoxicity": "-1.53% (inactive)"}, {"smiles": "COC(=O)c1ccc2c(=O)n(CCN3CCOCC3)c(SCC(=O)Nc3cccc(OC)c3)nc2c1", "activity change, negative = cytotoxicity": "-15.6% (inactive)"}, {"smiles": "NC1=NC(=O)C(Cc2cccc(Cl)c2Cl)S1", "note": "(stereo unspecified)", "Potency": "18.4 µM (active)"}, {"smiles": "Cc1ccc(NC(=O)/C(=C/c2ccc([N+](=O)[O-])cc2)NC(=O)c2ccccc2)cc1", "activity change, negative = cytotoxicity": "-3.11% (inactive)"}, {"smiles": "CC1(C(=O)NS(=O)(=O)c2ccccc2)CCN1C(=O)c1ccccc1", "note": "(stereo unspecified)", "activity change, negative = cytotoxicity": "-0.286% (inactive)"}, {"smiles": "O=C(Nc1nnc([C@H]2C[C@H](O)[C@@H](CO)O2)s1)c1cccc(Cl)c1", "activity change, negative = cytotoxicity": "16.6% (inactive)"}, {"smiles": "CCNS(=O)(=O)c1ccc(CCC(=O)N2CCN(c3ccc(OC)cc3)CC2)cc1", "activity change, negative = cytotoxicity": "-7.91% (inactive)"}, {"smiles": "Cn1c(=O)c2c(-c3ccccc3Br)n(Cc3ccccc3)cc2n(C)c1=O", "activity change, negative = cytotoxicity": "8.21% (inactive)"}, {"smiles": "Cc1ccc(-c2nc3cccc(C)n3c2Nc2ccc3c(c2)OCCO3)cc1", "activity change, negative = cytotoxicity": "-6.68% (inactive)"}, {"smiles": "COCCNCCOCCOc1cccc(OC)c1", "activity change, negative = cytotoxicity": "7.45% (inactive)"}, {"smiles": "CCc1ccc(-c2nn3c(C)nnc3s2)cc1NC(=O)c1ccc(-c2cccc(Cl)c2)o1", "activity change, negative = cytotoxicity": "-9.55% (inactive)"}, {"smiles": "CCn1c(=N)n(CC(=O)c2cccc(OC)c2)c2ccccc21", "Potency": "8.2 µM (active)"}, {"smiles": "O=C(NCc1ccc(F)cc1F)[C@@H]1CCCN1C(=O)[C@@H]1CCCN1C(=O)c1cccc(Cl)c1", "activity change, negative = cytotoxicity": "-5.66% (inactive)"}, {"smiles": "CC1CCCN(CCOCCOc2ccccc2-c2ccccc2)C1", "note": "(stereo unspecified)", "Potency": "20.6 µM (active)"}, {"smiles": "O=C(CCN1CCCCC1)Nc1ccc(F)c(F)c1", "activity change, negative = cytotoxicity": "-4.41% (inactive)"}, {"smiles": "COc1ccccc1Cc1c(-c2ccc(Cl)cc2)nc2c3ccccc3ccn12", "activity change, negative = cytotoxicity": "-28% (inactive)"}, {"smiles": "COc1ccc(/C=C(/CC(=O)Nc2ccc(C)cc2)c2nc3ccccc3s2)cc1", "activity change, negative = cytotoxicity": "7.41% (inactive)"}, {"smiles": "CC(C)Cn1c(N)c(C(=O)NCc2cccs2)c2nc3ccccc3nc21", "Potency": "10.3 µM (active)"}, {"smiles": "COc1ccc(C(=O)NNS(=O)(=O)c2ccc(C)cc2)cc1", "activity change, negative = cytotoxicity": "10.3% (inactive)"}, {"smiles": "COCCCNc1ccn2nc(-c3ccc(CC(C)C)cc3)cc2n1", "activity change, negative = cytotoxicity": "-15% (inactive)"}, {"smiles": "C=CCn1c(SCC(=O)NCCCO)nc2sc3c(c2c1=O)CCC3", "activity change, negative = cytotoxicity": "-0.705% (inactive)"}, {"smiles": "COc1ccc(NC(=O)C2Cc3c(-c4cccc(NC(C)=O)c4)ccnc3O2)cc1OC", "note": "(stereo unspecified)", "activity change, negative = cytotoxicity": "-18.5% (inactive)"}, {"smiles": "CNC(=O)c1sc(Nc2ccc(OCc3ccccc3)cc2)nc1C", "Potency": "8.2 µM (active)"}, {"smiles": "Cc1nc(-c2ccc(F)cc2)c(CC(=O)Nc2cccc(S(=O)(=O)N3CCOCC3)c2)s1", "activity change, negative = cytotoxicity": "-8.88% (inactive)"}]}]}
